This is an account of results in the supplement of paper PMC11001985.

Unmarked numbers belong to inactive results.

Chain of UniProt Q15149 (Q15149 whole entry): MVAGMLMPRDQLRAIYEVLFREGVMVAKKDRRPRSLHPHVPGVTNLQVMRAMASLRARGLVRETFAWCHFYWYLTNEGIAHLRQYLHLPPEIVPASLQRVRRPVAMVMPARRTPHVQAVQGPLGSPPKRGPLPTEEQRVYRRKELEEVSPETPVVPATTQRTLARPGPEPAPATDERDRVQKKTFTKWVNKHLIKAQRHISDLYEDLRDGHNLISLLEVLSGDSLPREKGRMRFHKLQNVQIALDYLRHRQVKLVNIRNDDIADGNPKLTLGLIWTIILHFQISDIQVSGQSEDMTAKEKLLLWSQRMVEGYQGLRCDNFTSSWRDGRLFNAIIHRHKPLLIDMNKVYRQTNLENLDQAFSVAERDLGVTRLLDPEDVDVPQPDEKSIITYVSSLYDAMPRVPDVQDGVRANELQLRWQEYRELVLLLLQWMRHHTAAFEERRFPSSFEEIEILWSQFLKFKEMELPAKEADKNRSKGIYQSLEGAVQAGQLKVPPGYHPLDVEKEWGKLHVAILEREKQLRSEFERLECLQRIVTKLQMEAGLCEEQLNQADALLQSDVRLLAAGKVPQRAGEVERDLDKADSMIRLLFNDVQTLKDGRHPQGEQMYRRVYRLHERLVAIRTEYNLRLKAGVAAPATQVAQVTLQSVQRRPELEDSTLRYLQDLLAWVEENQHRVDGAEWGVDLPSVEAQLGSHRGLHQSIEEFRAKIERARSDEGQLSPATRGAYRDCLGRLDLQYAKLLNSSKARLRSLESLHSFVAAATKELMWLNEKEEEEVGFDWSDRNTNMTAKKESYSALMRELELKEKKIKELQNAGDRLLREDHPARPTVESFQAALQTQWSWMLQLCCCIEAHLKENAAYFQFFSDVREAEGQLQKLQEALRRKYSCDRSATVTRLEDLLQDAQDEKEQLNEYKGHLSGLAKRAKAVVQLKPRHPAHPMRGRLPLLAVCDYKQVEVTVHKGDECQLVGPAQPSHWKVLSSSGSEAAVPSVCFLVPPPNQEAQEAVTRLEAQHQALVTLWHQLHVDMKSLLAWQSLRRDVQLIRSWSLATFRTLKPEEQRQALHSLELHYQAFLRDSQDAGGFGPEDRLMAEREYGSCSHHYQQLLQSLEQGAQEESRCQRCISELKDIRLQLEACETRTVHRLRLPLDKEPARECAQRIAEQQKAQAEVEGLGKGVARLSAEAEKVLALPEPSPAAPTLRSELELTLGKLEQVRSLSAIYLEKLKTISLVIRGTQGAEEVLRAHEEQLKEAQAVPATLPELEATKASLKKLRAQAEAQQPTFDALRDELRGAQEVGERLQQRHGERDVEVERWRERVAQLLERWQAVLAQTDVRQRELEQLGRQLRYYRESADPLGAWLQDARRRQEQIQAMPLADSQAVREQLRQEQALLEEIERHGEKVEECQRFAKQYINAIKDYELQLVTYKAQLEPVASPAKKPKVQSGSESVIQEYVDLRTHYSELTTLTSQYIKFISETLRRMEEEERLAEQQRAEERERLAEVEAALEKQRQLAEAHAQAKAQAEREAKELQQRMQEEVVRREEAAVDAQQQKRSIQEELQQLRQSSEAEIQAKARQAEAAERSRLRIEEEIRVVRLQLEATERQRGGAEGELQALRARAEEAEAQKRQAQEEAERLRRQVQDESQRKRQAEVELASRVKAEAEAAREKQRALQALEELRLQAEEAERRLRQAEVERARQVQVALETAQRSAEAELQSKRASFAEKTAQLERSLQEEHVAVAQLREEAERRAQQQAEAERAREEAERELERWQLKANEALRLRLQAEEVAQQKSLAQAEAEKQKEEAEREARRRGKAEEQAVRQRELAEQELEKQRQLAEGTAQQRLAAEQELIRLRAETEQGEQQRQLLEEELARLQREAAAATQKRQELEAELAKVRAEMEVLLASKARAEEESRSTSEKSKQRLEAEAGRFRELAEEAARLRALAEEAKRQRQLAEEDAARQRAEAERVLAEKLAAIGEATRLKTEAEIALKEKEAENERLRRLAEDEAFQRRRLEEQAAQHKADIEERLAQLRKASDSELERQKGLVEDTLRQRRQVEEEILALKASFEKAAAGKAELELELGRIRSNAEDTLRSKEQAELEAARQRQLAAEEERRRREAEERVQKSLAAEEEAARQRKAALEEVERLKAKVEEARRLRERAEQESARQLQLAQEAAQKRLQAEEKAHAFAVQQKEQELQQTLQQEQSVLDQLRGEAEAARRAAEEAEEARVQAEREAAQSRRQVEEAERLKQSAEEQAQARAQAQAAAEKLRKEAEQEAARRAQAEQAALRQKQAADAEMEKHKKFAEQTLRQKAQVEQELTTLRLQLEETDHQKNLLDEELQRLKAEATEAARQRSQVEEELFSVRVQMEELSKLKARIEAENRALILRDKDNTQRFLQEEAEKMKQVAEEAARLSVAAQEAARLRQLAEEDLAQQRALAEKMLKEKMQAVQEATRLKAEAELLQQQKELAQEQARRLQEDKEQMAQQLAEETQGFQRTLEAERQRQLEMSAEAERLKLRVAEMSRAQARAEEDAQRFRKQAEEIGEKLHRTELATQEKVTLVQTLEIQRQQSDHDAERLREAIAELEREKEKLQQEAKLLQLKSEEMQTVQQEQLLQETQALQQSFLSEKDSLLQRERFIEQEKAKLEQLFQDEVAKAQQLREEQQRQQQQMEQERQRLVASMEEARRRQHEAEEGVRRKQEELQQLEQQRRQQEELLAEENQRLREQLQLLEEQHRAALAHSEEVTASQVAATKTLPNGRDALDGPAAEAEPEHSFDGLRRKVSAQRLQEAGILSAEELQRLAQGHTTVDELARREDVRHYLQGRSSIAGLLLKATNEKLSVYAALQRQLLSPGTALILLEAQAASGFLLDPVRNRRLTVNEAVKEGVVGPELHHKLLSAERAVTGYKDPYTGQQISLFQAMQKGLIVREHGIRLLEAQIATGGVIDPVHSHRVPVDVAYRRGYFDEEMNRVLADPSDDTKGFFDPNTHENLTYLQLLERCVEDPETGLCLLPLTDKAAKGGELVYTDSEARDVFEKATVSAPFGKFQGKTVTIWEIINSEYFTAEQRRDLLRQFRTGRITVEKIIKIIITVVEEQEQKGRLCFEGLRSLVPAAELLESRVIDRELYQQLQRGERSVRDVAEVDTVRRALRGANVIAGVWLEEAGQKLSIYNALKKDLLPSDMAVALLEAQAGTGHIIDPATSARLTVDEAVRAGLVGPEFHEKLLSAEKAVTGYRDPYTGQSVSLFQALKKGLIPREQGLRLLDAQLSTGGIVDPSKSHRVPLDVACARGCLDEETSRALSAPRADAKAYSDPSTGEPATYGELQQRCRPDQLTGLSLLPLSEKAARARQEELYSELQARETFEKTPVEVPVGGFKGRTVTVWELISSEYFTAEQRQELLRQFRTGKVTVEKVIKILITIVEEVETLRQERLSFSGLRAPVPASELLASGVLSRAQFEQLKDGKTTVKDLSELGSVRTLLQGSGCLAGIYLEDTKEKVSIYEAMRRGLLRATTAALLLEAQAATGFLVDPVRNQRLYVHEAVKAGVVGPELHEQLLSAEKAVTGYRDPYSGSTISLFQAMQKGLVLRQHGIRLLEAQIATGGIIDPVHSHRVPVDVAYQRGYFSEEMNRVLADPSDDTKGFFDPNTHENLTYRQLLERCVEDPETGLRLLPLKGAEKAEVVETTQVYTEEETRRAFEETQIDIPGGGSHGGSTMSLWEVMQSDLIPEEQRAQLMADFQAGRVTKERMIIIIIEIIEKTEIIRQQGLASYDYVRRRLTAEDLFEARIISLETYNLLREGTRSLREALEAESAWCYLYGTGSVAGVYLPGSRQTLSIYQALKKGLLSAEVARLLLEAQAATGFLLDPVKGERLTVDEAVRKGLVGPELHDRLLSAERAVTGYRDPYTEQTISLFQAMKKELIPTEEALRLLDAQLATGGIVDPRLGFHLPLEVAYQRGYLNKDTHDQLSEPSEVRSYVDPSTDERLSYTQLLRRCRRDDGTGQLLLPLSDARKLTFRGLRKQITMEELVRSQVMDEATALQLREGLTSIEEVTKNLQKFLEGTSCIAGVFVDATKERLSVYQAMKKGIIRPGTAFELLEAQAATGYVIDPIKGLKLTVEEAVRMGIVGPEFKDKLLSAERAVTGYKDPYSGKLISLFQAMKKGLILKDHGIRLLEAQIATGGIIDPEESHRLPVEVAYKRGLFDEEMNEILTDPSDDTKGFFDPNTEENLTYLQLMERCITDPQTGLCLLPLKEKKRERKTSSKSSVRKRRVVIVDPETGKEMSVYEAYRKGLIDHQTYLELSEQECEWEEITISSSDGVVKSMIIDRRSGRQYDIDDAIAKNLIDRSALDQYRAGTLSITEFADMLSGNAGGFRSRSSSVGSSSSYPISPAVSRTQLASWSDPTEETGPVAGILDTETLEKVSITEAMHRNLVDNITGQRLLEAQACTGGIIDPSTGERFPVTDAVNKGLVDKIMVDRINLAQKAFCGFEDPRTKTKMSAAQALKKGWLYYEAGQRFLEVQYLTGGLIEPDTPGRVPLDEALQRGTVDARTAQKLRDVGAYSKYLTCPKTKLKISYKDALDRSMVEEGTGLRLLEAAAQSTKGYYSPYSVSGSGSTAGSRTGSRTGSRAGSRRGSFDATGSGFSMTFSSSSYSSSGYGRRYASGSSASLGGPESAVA
Chain of UniProt P05186 (P05186 whole entry): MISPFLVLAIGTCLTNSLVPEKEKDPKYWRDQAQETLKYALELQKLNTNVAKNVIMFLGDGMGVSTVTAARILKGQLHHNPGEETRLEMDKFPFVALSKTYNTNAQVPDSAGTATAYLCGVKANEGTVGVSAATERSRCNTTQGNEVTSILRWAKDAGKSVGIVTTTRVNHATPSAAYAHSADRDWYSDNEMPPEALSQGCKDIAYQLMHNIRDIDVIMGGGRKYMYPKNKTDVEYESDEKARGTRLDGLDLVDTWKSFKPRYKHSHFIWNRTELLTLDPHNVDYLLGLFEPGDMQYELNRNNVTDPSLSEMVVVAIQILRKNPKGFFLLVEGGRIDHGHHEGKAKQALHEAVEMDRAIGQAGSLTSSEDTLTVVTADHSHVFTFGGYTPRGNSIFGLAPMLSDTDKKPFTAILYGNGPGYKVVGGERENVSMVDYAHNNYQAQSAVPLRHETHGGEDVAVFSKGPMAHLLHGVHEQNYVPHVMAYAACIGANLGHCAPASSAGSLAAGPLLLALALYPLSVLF

Compound in this assay: C#CCNC(=O)CCSSCCC(=O)NCCc1ccc(C=O)c(C=O)c1
Briefly: lysine labeling ratio R10:1 (500 µM / 50 µM probe), SILAC-ABPP in living cells; higher = lower intrinsic lysine reactivity toward the probe, active = 2 or less. The following applies: HeLa; probe concentrations 500 vs 50 µM. The procedure, abridged:
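The two probe levels, 50 µM and 500 µM, of an alkyne-tagged, disulfide-linked lysine probe were applied to living light and heavy SILAC HeLa cells in PBS at room temperature, and the labels were run in both forward and reverse orientation. Mixed lysates underwent biotin-azide click chemistry, trypsin digestion, neutravidin capture, DTT release and alkylation before LC-MS/MS on a TIMS-TOF Pro. R is the filtered median high-probe/low-probe MS1 peptide ratio for each lysine, summarised as the median over forward and reverse replicates. Nothing above 20 is reported; such values are set to 20.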
Consider “RTN4 (lysine site: K1066) (UniProt Q9NQC3)”, for which the “lysine labeling ratio R10:1” value was 3.4.

As for “TGFBR3 (lysine site: K667) (UniProt Q03167)”, the “lysine labeling ratio R10:1” value was 0.83 (active).

Consider “SUB1 (lysine site: K97) (UniProt P53999)”, for which the “lysine labeling ratio R10:1” value was 6.03.

Take “THBS1 (lysine site: K300) (UniProt P07996)”: the “lysine labeling ratio R10:1” value was 2.22.

On to “SPTBN1 (lysine site: K1421) (UniProt Q01082)”, for which the “lysine labeling ratio R10:1” value is 3.37.

In the case of “EDIL3 (lysine site: K426) (UniProt O43854)”, the “lysine labeling ratio R10:1” value was 2.91.

For “P4HB (lysine site: K103) (UniProt P07237)”, the “lysine labeling ratio R10:1” value is 4.27.

With UniProt Q15149 (lysine site: K3925), the “lysine labeling ratio R10:1” value is 3.1.

In the case of “ACIN1 (lysine site: K81) (UniProt Q9UKV3)”, the “lysine labeling ratio R10:1” value was 3.67.

Take “LAMC1 (lysine site: K1584) (UniProt P11047)”: the “lysine labeling ratio R10:1” value was 3.72.

As for “DSC2 (lysine site: K381) (UniProt Q02487)”, the “lysine labeling ratio R10:1” value is 1.71 (active).

With UniProt Q15149 (lysine site: K3849), the “lysine labeling ratio R10:1” value was 8.61.

On to “FRAS1 (lysine site: K263) (UniProt Q86XX4)”, for which the “lysine labeling ratio R10:1” value is 1.46 (active).

As for UniProt Q15149 (lysine site: K1659), the “lysine labeling ratio R10:1” value is 6.06.

Regarding “MLEC (lysine site: K85) (UniProt Q14165)”, the “lysine labeling ratio R10:1” value was 2.36.

As to “THRAP3 (lysine site: K519) (UniProt Q9Y2W1)”, the “lysine labeling ratio R10:1” value is 3.8.

For UniProt P05186 (lysine site: K74), the “lysine labeling ratio R10:1” value is 6.22.
